Most compounds without a hit are left out; they make up all but 2.9% or so of the library.
pPAFAH inh – pPAFAH (human) enzyme inhibition. Q13093. recombinant pPAFAH, FP-rhodamine probe fluorescence polarization. inhibition, % at 3.39 µM. 330,000 tested, 1.5% active;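 active = inhibition above the mean inhibition across the screen plus 3 SD, cut at about 25% in these data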;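 also: inhibitors block binding of the rhodamine activity-based probe so polarization drops; 0% = enzyme with DMSO and 100% = wells lacking pPAFAH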
PME-1 primary – PME-1 (human) inhibition. 320,000 tested, 0.53% active. recombinant PME-1, FP-Rh probe fluorescence polarization. Q9Y570. inhibition, % at 5.9 µM;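 active = inhibition above the campaign mean of all compounds plus 3 SD, cut at about 26% in these data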;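 also: competitive labeling of PME-1 active site by serine hydrolase directed probe; 0% = PME-1 with DMSO and 100% = wells lacking PME-1 enzyme; inhibitors block probe labeling so polarization falls and inhibition rises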
Target sequence (Q9Y570 whole entry, looked up): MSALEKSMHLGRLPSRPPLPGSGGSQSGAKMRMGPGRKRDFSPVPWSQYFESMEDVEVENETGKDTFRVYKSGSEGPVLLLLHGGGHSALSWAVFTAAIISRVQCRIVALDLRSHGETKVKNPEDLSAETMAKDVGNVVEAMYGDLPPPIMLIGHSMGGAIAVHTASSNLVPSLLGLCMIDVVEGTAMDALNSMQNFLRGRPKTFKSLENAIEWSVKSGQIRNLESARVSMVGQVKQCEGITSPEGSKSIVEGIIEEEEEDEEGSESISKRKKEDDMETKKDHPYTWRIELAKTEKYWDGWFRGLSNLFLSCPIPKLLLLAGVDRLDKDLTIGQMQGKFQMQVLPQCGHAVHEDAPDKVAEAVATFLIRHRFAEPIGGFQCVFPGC
PAFAH1B2 inh – inhibitors of human PAFAH1B2. P68402. recombinant PAFAH1B2, FP-rhodamine activity probe, fluorescence polarization. inhibition, % at 3.39 µM. 340,000 tested, 1.2% active. AID 492953;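 active = inhibition above the mean of all tested compounds plus 3 SD, cut at about 24% in these data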;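 also: 0% = enzyme with DMSO and 100% = wells lacking PAFAH1B2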
PAFAH1B3 FP inh – inhibitors of human PAFAH1B3; Q15102; recombinant PAFAH1B3, FP-rhodamine probe, fluorescence polarization; inhibition, % at 3.39 µM; 340,000 tested, 0.28% active; AID 492972;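 active = inhibition above the screen-wide average of all tested compounds plus 3 SD, cut at about 25% in these data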;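 also: 0% = enzyme with DMSO only and 100% = wells lacking PAFAH1B3 protein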
PAFAH2 inh – inhibitors of human PAFAH2. Q99487. recombinant PAFAH2, FP-rhodamine activity probe, fluorescence polarization. inhibition, % at 3.39 µM. 340,000 tested, 0.99% active. AID 492956;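 active = inhibition above the mean over all tested compounds plus 3 SD, cut at about 30% in these data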;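 also: inhibitors block probe labeling of enzyme so polarization drops; 0% = enzyme with DMSO and 100% = wells lacking PAFAH2 protein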
Fam108B counter – counter-screen for RBBP9 inhibitors: inhibitors of mouse Fam108B; 300,000 tested, 0.33% active; recombinant Fam108B, FP-Rh probe fluorescence polarization; AID 1947; inhibition, % at 9.51 µM;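 active = inhibition above the screen mean inhibition plus 3 SD, computed separately per campaign, cut at about 18% in these data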;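 also: inhibitors lower polarization as less probe binds the enzyme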
* = called active by the depositor; . = no result shown.

SMILES	pPAFAH inh	PME-1 primary	PAFAH1B2 inh	PAFAH1B3 FP inh	PAFAH2 inh	Fam108B counter
CCC(=O)Nc1cccc(C2=NOC3(C2)C[C@@H](C(N)=O)N(C(=O)CC)C3)c1 (stereo partly drawn)	-3	0	-2	15	3	3
COc1cc(CN(C(=S)NCC(=O)O)C2CCCC2)cc(OC)c1OC	-3	-2	5	1	-3	2
COc1cc(/C=N/Nc2nc(C)nc3c2cnn3-c2ccccc2)ccc1O	.	.	28*	5	9	.
CCc1ccc(C(=O)/C=C/c2ccc([N+](=O)[O-])o2)cc1	27*	-3	1	0	1	16
O=C1NC[C@H](c2ccccc2)OC(=O)[C@H](Cc2ccc(F)cc2)CC/C=C/C[C@@H]1CC(=O)N(CCO)Cc1ccccc1	-2	.	0	11	-4	.
CN(C)c1ccc(/C=N/NC(=O)c2cccc(C(=O)N/N=C/c3ccc(N(C)C)cc3)n2)cc1	3	3	0	1	-2	0
O=C(CSCc1ccccc1Cl)NNC(=S)Nc1ccccc1	29*	3	8	-5	8	6
Cn1c(=O)c(C(=O)Nc2ccccn2)c(O)c2ccccc21	2	0	-2	5	-15	1
O=C(N[C@H]1C/C=C\C[C@H](CC(=O)N(CCO)Cc2ccccc2)C(=O)N[C@H](Cc2c[nH]c3ccccc23)COC1=O)OCC1c2ccccc2-c2ccccc21	33*	.	-1	13	10	.
CCN(CC(=O)NCc1ccc(Cl)cc1)C(=O)CSc1ccc(Br)cc1	9	4	26*	3	11	-1
C=CCN1C(=O)C(Cc2ccc(Br)cc2)S/C1=N\N=C\c1ccco1 (stereo not drawn)	-1	-5	0	6	5	0
CC(Oc1ccc(Cl)cc1)C(=O)NNC(=S)NC(=O)c1ccco1 (stereo not drawn)	0	-3	26*	3	6	-1
Cc1ccc(-n2c3nc(=O)[nH]c(=O)c-3cc3cc([N+](=O)[O-])ccc32)cc1	11	63*	5	9	12	15
O=C(/C=C/c1ccco1)NC(=S)Nc1ccc(O)c(-c2nc3ccccc3s2)c1	25*	1	-3	-1	13	-7
O=[N+]([O-])c1ccc(S(=O)(=O)NN=Cc2ccc3c(c2)OCO3)cc1	.	.	8	4	15	.
COc1ccc(C(=O)c2c(N)sc3c2CCN(C(=O)OC(C)(C)C)C3)cc1	4	-1	.	.	.	-5
CC(=O)N1CCN(CC(=O)Nc2ccccc2C(=O)Nc2ccccc2)CC1	0	.	6	13	-6	.
Cc1cc(C)n2nc(N)c(N=Nc3ccc4c(c3)OCO4)c2n1	3	2	-3	8	-9	2
Cc1occc1C(=O)N/N=C/C1=C(N2CCOCC2)C(=C\c2ccc(Cl)cc2)/CC1	8	-2	-1	3	-5	0
CCOC(=O)C1CCCN(CC(=O)Nc2nccs2)C1 (stereo not drawn)	28*	-5	2	5	2	-1
O=C(Cc1ccccc1)NNC(=O)Cc1ccccc1	5	-8	2	5	6	-1
COc1ccc(CCn2c(N)c(C#N)c3nc4ccccc4nc32)cc1OC	2	34*	-1	9	2	4
Cc1c(Cc2ccccc2)c(=O)oc2cc(OCC(=O)N[C@@H](Cc3ccccc3)C(=O)O)ccc12	17	7	10	6	6	2
Cc1ccc(CSc2nnc(SCC(=O)N/N=C/C=C/c3ccco3)s2)cc1	16	-5	-1	8	0	-2
OCCN(CCO)c1ccc(C(c2ccccc2Cl)c2ccc(N(CCO)CCO)cc2Cl)c(Cl)c1	25*	15	9	20	22	14
SMILES	pPAFAH inh	PME-1 primary	PAFAH1B2 inh	PAFAH1B3 FP inh	PAFAH2 inh	Fam108B counter
CC1Cc2ccccc2N1C(=O)COC(=O)CSc1ccc(F)cc1 (stereo not drawn)	12	8	26*	-5	1	0
COc1ccccc1NS(=O)(=O)c1ccc(N/N=C(\C)C(C)C)c([N+](=O)[O-])c1	10	23	8	13	4	0
Cc1ccc2cc(C#N)c(SCc3nnc(-c4ccccc4[N+](=O)[O-])o3)nc2c1	2	35*	0	9	0	4
Cc1ccc(-c2[nH]c(-c3ccc(C(=O)O)cc3)nc2-c2ccccc2)cc1	31*	4	6	1	2	3
O=[N+]([O-])c1cc([N+](=O)[O-])c2oc(-c3ccccc3)c(Br)c2c1O	.	.	43*	28*	46*	.
O=C(Nc1ccc2nc(-c3ccco3)c(-c3ccco3)nc2c1)NC1CC1	.	.	21	36*	35*	.
COc1cc2c(cc1OC)CN(C(=O)c1ccc3[nH]c(C)c(C)c3c1)CC2	10	38*	-1	8	8	-2
Cc1ccsc1C(=O)OCC(=O)NC1CCCC(C)C1C (stereo not drawn)	32*	.	5	6	85*	.
CCc1ccc(NC(=O)c2ccc(F)c(S(=O)(=O)NCC3COc4ccccc4O3)c2)cc1 (stereo not drawn)	-34	-78	-11	-20	-46	-43
CCn1c(SCC(=O)N(C)C)nc2cc(S(=O)(=O)N3CCOCC3)ccc21	1	0	78*	2	8	0
Cc1ccc(-c2nc(CSCC(=O)N3CCOCC3)c(C)o2)cc1	4	3	3	6	-1	-1
CC1CC(C)CN(C(=O)Cc2c(C(=O)O)[nH]c3ccc(Cl)cc23)C1 (stereo not drawn)	-1	-1	81*	1	4	2
CC(C)c1ccc(NS(=O)(=O)c2ccc(-n3cccn3)cc2)cc1	25*	-2	-6	1	-10	-7
N#Cc1ccc(S(=O)(=O)N2CCc3[nH]c4ccc(F)cc4c3C2)cc1	13	12	38*	5	8	-4
COc1cc(C(F)(F)F)nc2ccc(C#CCOC(=O)Nc3ccccc3)cc12	-4	-4	-6	-6	-9	-4
O=S(=O)(NCC(c1ccc2c(c1)OCO2)N1CCOCC1)c1ccc(Br)cc1 (stereo not drawn)	8	-2	25*	3	-2	0
O=C(COC(=O)c1ncc(Cl)c(Cl)c1Cl)Nc1ccccc1OC(F)F	25*	5	3	9	1	0
Cc1cc(-c2ccc(NS(=O)(=O)c3ccccc3)c(C)c2)ccc1NS(=O)(=O)c1ccccc1	.	.	-3	-11	-12	.
CC12CC(c3ccccc3O1)C(C(=O)NCc1ccccc1)C(=O)N2 (stereo not drawn)	7	4	4	0	5	-1
O=C(N/N=C/c1ccc([N+](=O)[O-])o1)c1ccccc1NS(=O)(=O)c1cccs1	34*	7	6	5	6	4
O=C(O)CCC(=O)N1CCN(c2nc(-c3ccccc3)c3cc(Br)ccc3n2)CC1	14	-3	2	0	-5	-1
CCc1ccc(S(=O)(=O)Nc2ccc(-c3ccc4nnc(C)n4n3)cc2)s1	15	2	8	0	0	.
O=C(NCc1ccccc1Cl)C1CCCN1C(=O)NC1CCCCC1 (stereo not drawn)	.	.	0	8	-1	.

From PubChem BioAssay
